DT40 TDP1 no CPT = qHTS for Inhibitors of human tyrosyl-DNA phosphodiesterase 1 (TDP1): qHTS in cells in absence of CPT | DT40 Tdp1-/- hTDP1 cells, no CPT, ATP luminescence, 48 h | Potency, µM (doses to about 46.2 µM), for inactives: top-dose activity change, negative = growth inhibition, actives largely listed as inhibitors | hit rate 15% among 420,000 | AID 686978, 2013; note: potency is the fitted concentration of half-maximal effect; nearly all actives have a fitted effect of over 55% in size
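Camptothecin absent (DMSO only). Human TDP1-complemented DT40 knockout cells, 400 cells/well, 37 °C for minimum 48 hr; ATP measured via CellTiter-Glo, 30 min dark incubation, luminescence.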
IL1B secr inh = inflammasome signaling inhibition, IL-1 beta readout. activity change, % at 57.5 µM. hit rate 4.7% among 360,000. THP-1 LPS/ATP IL-1B secretion, AlphaLISA, 16 h; active compounds read low; in the data active = activity change below about -50%; inconclusive = mostly about -30% to -49%
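THP-1 cells pretreated 1 hr with compounds (up to 57.5 uM final), then stimulated with LPS (250 ng/mL final) plus ATP (1.25 mM final); secreted IL-1B measured by AlphaLISA after 16 hr, decreased signal indicating inhibition.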
RORgamma inh = blocks mouse ROR gamma transcriptional activity. P51450. Drosophila S2 Gal4-RORgamma UAS-luciferase reporter, 20 h. Potency, µM (top dose mostly 53.6 µM), for the others: top-dose activity change, negative = inhibition, actives largely listed as inhibitors. hit rate 5.4% among 310,000; note: potency is the fitted concentration of half-maximal effect; nearly all actives have a fitted effect of over 60% in size
Target sequence (P51450 whole entry, looked up, the tested form may be a part): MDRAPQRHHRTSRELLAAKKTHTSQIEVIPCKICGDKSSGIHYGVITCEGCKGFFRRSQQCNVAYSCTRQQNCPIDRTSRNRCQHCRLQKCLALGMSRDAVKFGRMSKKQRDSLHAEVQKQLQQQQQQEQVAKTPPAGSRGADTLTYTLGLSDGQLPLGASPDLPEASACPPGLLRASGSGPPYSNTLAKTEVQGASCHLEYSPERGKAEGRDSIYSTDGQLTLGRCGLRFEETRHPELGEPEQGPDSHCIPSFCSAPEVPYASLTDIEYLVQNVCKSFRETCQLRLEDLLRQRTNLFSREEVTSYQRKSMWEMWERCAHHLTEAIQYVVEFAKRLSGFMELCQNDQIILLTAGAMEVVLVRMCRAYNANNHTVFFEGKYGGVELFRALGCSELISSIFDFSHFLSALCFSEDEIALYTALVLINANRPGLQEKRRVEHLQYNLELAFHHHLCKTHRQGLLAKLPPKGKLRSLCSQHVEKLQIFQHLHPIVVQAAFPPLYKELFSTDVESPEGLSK
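Luminescence from a UAS-regulated Photinus luciferase reporter in stably transfected Drosophila Schneider cells is measured; decreased signal marks ROR gamma inhibition. Fusion expression is induced by 700 uM copper sulfate for 20 hr.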
TDP1 cell CPT = growth inhibition of DT40 Tdp1-/-;hTDP1 cells with camptothecin (screen for TDP1 inhibitors); chicken DT40 Tdp1-/-;hTDP1 cells + 20 nM CPT, ATP luminescence, 48 h; Potency, µM (top dose mostly 46.2 µM), inactives show at the highest dose activity change, negative = growth inhibition, most hits filed as inhibitors; AID 686979; hit rate 12% among 420,000; note: potency is the fitted concentration of half-maximal effect; nearly all actives have a fitted effect of over 55% in size
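Cell growth measured by CellTiter-Glo luminescence after a minimum 48 h, 37 C compound exposure with 20 nM CPT in Tdp1-knockout DT40 cells stably expressing hTDP1, seeded 400/well; qHTS titration format.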
VP16 counter = inhibits Gal4-VP16 luciferase reporter, ROR gamma counter-screen | Drosophila S2 Gal4-VP16 UAS-luciferase, luminescence, 20 h | Potency, µM (top dose mostly 53.6 µM), for inactives: top-dose activity, negative = inhibition, usual class: inhibitors | hit rate 3.5% among 310,000 | AID 2546;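 note: Gal4-VP16 expression switched on by copper sulfate through the metallothionein promoter; potency is the fitted concentration of half-maximal effect; nearly all actives have a fitted effect of over 50% in size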
ELG1 DNA repair = blocks ELG1-dependent DNA repair in HEK293T cells. HEK293T ELG1-luciferase reporter, luminescence, 16 h; DNA damage induced by 5-fluorouridine. hit rate 2.3% among 330,000. Potency, µM (doses to about 46.1 µM), without a hit: top-dose activity change, negative = inhibition, hits mostly inhibitors. AID 504467; note: potency is the fitted concentration of half-maximal effect; nearly all actives have a fitted effect of over 55% in size
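In this reporter screen, reduction of luminescence relative to DMSO vehicle indicated activity. Compounds and 5-fluorouridine were added together to 2,000 cells per well, incubated for 16 hr at 37 °C, then developed with ONE-Glo.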
Numbers without * were called inactive; [ ] = remark or other dose. Sampled rows, rich in hits. Any-hit rate of the full collection: about 21%. Unless noted, calls come from the whole dose curve; as a rule, active = well fitted curve in the direction sought with a large enough effect; inconclusive = small, poorly fitted or top-dose-only effect, or another doubt; inactive = no such curve, though single readings can be large; an effect the other way counts as inactive or inconclusive. % is set by controls: 0 for no effect and ±100 for the full control effect.

What do the screens show for `OCCOCCN1CCN([C@@H](c2ccccc2)c2ccc(Cl)cc2)CC1`?
RORgamma inh: -3%[16.9 µM]; VP16 counter: 14%[17 µM]

Results for COc1ccccc1C(=O)Nc1ccc(S(=O)(=O)N2CCc3ccccc32)cc1 ?
DT40 TDP1 no CPT: 21µM*; IL1B secr inh: -9; RORgamma inh: 16%; TDP1 cell CPT: inconclusive; VP16 counter: 7%; ELG1 DNA repair: -15%

What do the screens show for `Cc1ccc(CN2CCC[C@]3(N[C@H](c4ccc(C)cc4)[C@@H]4C(=O)N(Cc5ccccc5)C(=O)[C@@H]43)C2=O)cc1`?
DT40 TDP1 no CPT: inconclusive; IL1B secr inh: -2; TDP1 cell CPT: inconclusive

Results for CCc1ccc(NC(=O)Cn2c(=O)n(Cc3nc(-c4ccccc4)no3)c(=O)c3cc4c(cc32)OCO4)cc1 ?
DT40 TDP1 no CPT: -21%; TDP1 cell CPT: -1%

Results for CC(=O)OC[C@@H]1O[C@@H](O/N=C2/C[C@@H](O)[C@@H](O)[C@@H]3[C@@H]4C(=O)N(Cc5ccc6c(c5)OCO6)C(=O)[C@H]4CC[C@@H]23)[C@H](OC(C)=O)[C@H](OC(C)=O)[C@@H]1OC(C)=O ?
RORgamma inh: 4%[10 µM]; VP16 counter: 5%[10 µM]

Results for O=C(N/N=C/c1cc2c3c(c1O)CCCN3CCC2)c1ccccc1O ?
DT40 TDP1 no CPT: 4.6µM*; IL1B secr inh: 221; RORgamma inh: inconclusive; TDP1 cell CPT: 3.7µM*; VP16 counter: 20µM*; ELG1 DNA repair: inconclusive

How did Cc1cccc(C(=O)NC(=S)NNC(=O)c2cccs2)c1 do in these assays?
DT40 TDP1 no CPT: inconclusive; IL1B secr inh: 0; RORgamma inh: inconclusive; TDP1 cell CPT: -76%; VP16 counter: -18%; ELG1 DNA repair: 21µM*

How did Cc1ccc(-c2nnc(N3CCN(C(=O)COc4cccc(C)c4)CC3)c3ccccc23)cc1 do in these assays?
DT40 TDP1 no CPT: inconclusive; IL1B secr inh: -86*; RORgamma inh: 16%; TDP1 cell CPT: inconclusive; VP16 counter: inconclusive; ELG1 DNA repair: inconclusive

What do the screens show for `O=C(NCc1ccccn1)c1cc(-c2ccc(Cl)cc2)oc1C(F)(F)F`?
DT40 TDP1 no CPT: inconclusive; IL1B secr inh: -21; RORgamma inh: -4%; TDP1 cell CPT: inconclusive; VP16 counter: 1%; ELG1 DNA repair: 6%

Results for COc1ccc(/C=N/Nc2ncnc3c2[nH]c2ccc(C)cc23)c(OC)c1OC ?
DT40 TDP1 no CPT: 15µM*; IL1B secr inh: 56; RORgamma inh: -27%; TDP1 cell CPT: inconclusive; VP16 counter: 0%; ELG1 DNA repair: -17%

Results for O=C(CSc1nccc(=O)[nH]1)NCc1ccc(Cl)cc1 ?
DT40 TDP1 no CPT: 12%; IL1B secr inh: -2; RORgamma inh: 12%; TDP1 cell CPT: -10%; VP16 counter: -3%; ELG1 DNA repair: -4%

How did COc1cc(/C=C2\SC(=O)N(CCNC(=O)c3c(C)noc3C)C2=O)cc(OC)c1OC do in these assays?
DT40 TDP1 no CPT: 16µM*; IL1B secr inh: inconclusive; TDP1 cell CPT: inconclusive; ELG1 DNA repair: 18µM*

How did CCOc1ccc(CCNC(=O)c2cc3c(=O)[nH]c4ccc(C)cc4c3s2)cc1OCC do in these assays?
DT40 TDP1 no CPT: 18µM*; TDP1 cell CPT: 4.1µM*

Results for COc1ccc(NC(=O)CN2C(=O)COc3ccc(S(=O)(=O)N4CCCCC4)cc32)cc1Cl ?
DT40 TDP1 no CPT: 15µM*; TDP1 cell CPT: inconclusive

How did O=C(NC1=NCCS1)c1ccccc1Cl do in these assays?
DT40 TDP1 no CPT: 7%; IL1B secr inh: 20; RORgamma inh: -1%; TDP1 cell CPT: 0%; VP16 counter: 2%; ELG1 DNA repair: 15%

How did Cc1c(Cl)c([N+](=O)[O-])nn1CC(=O)NCc1ccc(Cl)cc1 do in these assays?
DT40 TDP1 no CPT: 1%; IL1B secr inh: 11; RORgamma inh: -7%; TDP1 cell CPT: 6%; VP16 counter: 4%; ELG1 DNA repair: -10%

How did COc1ccccc1C(=O)Oc1ccc2c(c1)O/C(=C\c1ccncc1)C2=O do in these assays?
DT40 TDP1 no CPT: 13µM*; IL1B secr inh: -1; RORgamma inh: -36%; TDP1 cell CPT: -30%; VP16 counter: -1%; ELG1 DNA repair: 3%

What do the screens show for `CCOC(=O)N1CCC(=NNc2ccnc3cc(Cl)ccc23)CC1`?
DT40 TDP1 no CPT: inconclusive; IL1B secr inh: 19; RORgamma inh: -6%; TDP1 cell CPT: -19%; VP16 counter: -28%; ELG1 DNA repair: inconclusive

How did O=C1c2ccccc2C(c2nnnn2C2CCCCC2)N1CCc1ccc(O)cc1 (stereo unspecified) do in these assays?
DT40 TDP1 no CPT: inconclusive; IL1B secr inh: 33; TDP1 cell CPT: -19%

Results for CCOc1ccc(CNC(=O)c2cnc3c(C)cccn3c2=O)cc1 ?
DT40 TDP1 no CPT: -16%; TDP1 cell CPT: 1%

How did Cc1ccc(C2CC2c2n[nH]c(=S)n2-c2cccc(C)c2)cc1 (stereo unspecified) do in these assays?
DT40 TDP1 no CPT: 16µM*; IL1B secr inh: 38; RORgamma inh: 3.2µM*; TDP1 cell CPT: inconclusive; VP16 counter: 6.3µM*; ELG1 DNA repair: 1%

Results for COC(=O)[C@@]12C[C@@H](CC(=O)N3CCSCC3)C(=O)N(Cc3cccc4ccccc34)C1=CCC(C)(C)C2 ?
DT40 TDP1 no CPT: inconclusive; IL1B secr inh: -3; TDP1 cell CPT: inconclusive

Results for O=C(Cc1ccccc1)Nc1ccc(N2CCCCC2)cc1 ?
DT40 TDP1 no CPT: 18%; IL1B secr inh: -23; RORgamma inh: -12%; TDP1 cell CPT: inconclusive; VP16 counter: -14%; ELG1 DNA repair: inconclusive

How did Cc1cccc(N=C2NN=C(c3c(C)[nH]c4ccccc34)CS2)c1 do in these assays?
DT40 TDP1 no CPT: inconclusive; IL1B secr inh: inconclusive; RORgamma inh: 33%; TDP1 cell CPT: inconclusive; VP16 counter: inconclusive; ELG1 DNA repair: inconclusive

What do the screens show for `CCOC(=O)c1sc(NC(=O)c2cc3nc(-c4ccc(Br)cc4)cc(C(F)(F)F)n3n2)c(C(=O)OCC)c1C`?
DT40 TDP1 no CPT: 23µM*; TDP1 cell CPT: inconclusive

How did Cc1ccc(NC(=O)CC(=O)c2ccc([N+](=O)[O-])cc2)cc1S(=O)(=O)Nc1cccc(Cl)c1 do in these assays?
DT40 TDP1 no CPT: 11%; IL1B secr inh: -2; RORgamma inh: inconclusive; TDP1 cell CPT: -29%; VP16 counter: -26%; ELG1 DNA repair: -17%

Results for CCN(CC)S(=O)(=O)c1cc(C(=O)Nc2ccncc2)ccc1Cl ?
DT40 TDP1 no CPT: 16µM*; IL1B secr inh: -56*; RORgamma inh: inconclusive; TDP1 cell CPT: 23µM*; VP16 counter: inconclusive; ELG1 DNA repair: inconclusive
